Laboratory results published in PubChem BioAssay (NCI).
Where “and” joins values, the source holds several entries; their conditions need not be identical. Identical values can stand only once. Compounds without any hit were thinned out: in the full panel of roughly 83,000, 20% have a hit.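 Negative percent growth values reflect cell death: -40 means 40% of the cells present at the start died, and -100 means all died.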 Calls of active or inactive are those of the source. Rule for the calls: active = growth percent below 10; inactive = the rest.

The molecules below were run on TK-10 renal (assay: NCI-60 one-dose screen, 48 h (100 = growth as untreated, 0 = no growth, -100 = all killed)). Settings: 10 µM unless noted.
With CCOc1ccc(NC(=O)/C(=N\N)C(C(=O)OC)c2nc3ccc(Cl)cc3[nH]c2=O)cc1 (centres undefined) the growth was 128% [100 µM] (inactive) and 85.6% [100 µM] (inactive).
On1c(-c2ccccc2)nc2ccccc2c1=S was tested, and the growth was 1.71% [100 µM] (active) and -38.8% [100 µM] (active).
CC1=CC[C@@H]2[C@@H](CC[C@@]2(C)O)C(C)(C)[C@H]1CC[C@@H]1[C@@]2(C)CC[C@@H](O)C(C)(C)O[C@@H]2CC[C@]1(C)O was tested, and the growth was 12.5% [100 µM] (inactive) and -92.2% [100 µM] (active).
In the case of CCOC(=O)COc1cc(-c2ccccc2F)nc2cc3c(cc12)OCO3, the growth is reported as 126% [100 µM] (inactive) and 78.4% [100 µM] (inactive).
For CC1=C(C2=C(C)C(=O)C(=O)c3cc(C)ccc32)c2ccc(C)cc2C(=O)C1=O, the growth was -100% [100 µM] (active).
In the case of Cn1c(COC(=O)NC2CCCCC2)c(COC(=O)NC2CCCCC2)c2ccc3cc(Cl)c(Cl)cc3c21, the growth is reported as -93.7% [100 µM] (active).
For COc1ccc(Nc2nc3ccc(C(F)(F)F)cc3nc2C(=O)O)cc1, the growth was -10.5% [100 µM] (active) and -93.8% [100 µM] (active).
In the case of C=C1C(=O)OC2CC1C(OC(=O)/C=C/c1ccccc1)C/C(C)=C/CC/C(C)=C/CCC2(C)O (centres undefined), the growth is reported as -99.2% [100 µM] (active) and -83.5% [100 µM] (active).
For C=C1C(=O)OC2CC3(C)CCCC(C)C3=CC12 (centres undefined), the growth was -100% [100 µM] (active) and -97% [100 µM] (active).
